Experimental data as given in paper PMC5540273 (PLoS ONE, 2017).

Experiments:
Settings in all cases: concentration: 1 μM,replicates: in singlicate; n = 1
EPHA7 = tested on: EPHA7
EPHA8 = tested on: EPHA8
EPHB1 = tested on: EPHB1
EPHB2 = tested on: EPHB2
EPHB3 = tested on: EPHB3
EPHB4 = tested on: EPHB4
EPHB6 = tested on: EPHB6
ERBB2 = tested on: ERBB2
ERBB3 = tested on: ERBB3
ERBB4 = tested on: ERBB4
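Also: KINOMEscan kinase panel screen.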

Structure (SMILES)	%Inh (EPHA7) [%]	%Inh (EPHA8) [%]	%Inh (EPHB1) [%]	%Inh (EPHB2) [%]	%Inh (EPHB3) [%]	%Inh (EPHB4) [%]	%Inh (EPHB6) [%]	%Inh (ERBB2) [%]	%Inh (ERBB3) [%]	%Inh (ERBB4) [%]
CC(C)c1nc(-c2cccc(NS(=O)(=O)c3ccccc3)c2)c(-c2ccnc(Nc3ccc4c(c3)CN(C)CC4)n2)s1 [GSK1649598]	13	80	34	0	0	11	98.5	86	97.7	98.8
Cn1ccc2ncnc(Oc3ccc(NC(=O)Nc4cccc(C(F)(F)F)c4)c(F)c3)c21	93.8	98.8	80	90.6	74	81	97.6	10	24	2
COC(=O)c1cccc(NC(=O)NC2CCN(c3ccnc(NCc4ccc(F)cc4)n3)CC2)c1 [GSK1379860]	18	19	14	0	11	4	0	21	8	6
NC(=O)c1ccc(-c2cc3ncnc(SCC(=O)O)c3s2)cc1	0	0	0	0	26	1	62	33	0	10
CC(C)S(=O)(=O)N1CCN(Cc2ccc3c(c2)nc(NC(=O)c2ccsc2)n3C[C@H](O)c2ccccc2)CC1 [GW635815]	10	19	35	16	15	14	0	0	0	0
CN1CCN(CCNc2nc3cc(Oc4ccc(NC(=O)Nc5cc(C(F)(F)F)ccc5F)cc4)ccc3[nH]2)CC1.Cl.Cl [GW768504]	0	23	17	34	14	17	25	0	0	0
Cl.Cl.NC[C@H](CC1CCCCC1)NC(=O)c1ccc(-c2ccnc3[nH]ccc23)s1 [GSK1581428]	14	36	6	0	15	14	12	22	0	0
O=C(Nc1cccc(Oc2ccc3nccn3n2)c1)Nc1cccc(C(F)(F)F)c1	0	92.6	3	39	11	16	40	22	45	0
CCNCC(Cc1ccccc1)NC(=O)c1cc(Br)c(-c2ccnc3[nH]ccc23)s1.Cl.Cl (stereo not drawn) [GSK1383280]	9	26	7	0	17	0	0	3	0	22
C[C@@H]1CNc2c(sc3ccc4nc(-c5ccc(O)cc5)ccc4c23)C(=O)N1	0	0	5	12	0	0	9	26	0	6
Cc1ccc(C(=O)Nc2ccc(Oc3ccc4nc(NC(=O)C5CC5)cn4c3)c(F)c2)c(=O)n1-c1ccccc1	74	99.8	83	94.8	11	75	99.1	30	43	3
COC(=O)Nc1nc2cc(Oc3ccc(NC(=O)Nc4cc(C(F)(F)F)ccc4Cl)cc3)ccc2[nH]1.Cl [GW697465]	84	99.7	62	60	10	51	83	45	25	37
C[C@@H]1CNc2c(sc3ccc4nc(-c5ccncc5)ccc4c23)C(=O)N1	0	0	0	0	20	17	18	14	10	0
Cn1ccc2ncnc(Oc3ccc(NC(=O)Nc4cccc(C(F)(F)F)c4)c(Cl)c3)c21	82	99.5	70	92.9	66	64	90	29	5	12
Nc1nccc(-c2ccc3c(N)n[nH]c3c2)n1 [GSK1034945]	6	13	30	19	16	6	2	6	0	25
Cc1ccn2nc(-c3ccc(F)cc3)c(-c3ccncc3)c2c1.Cl [GW457859]	0	0	0	0	2	3	8	64	24	32
Cc1cccc2c(-c3ccncc3)c(-c3ccc(F)cc3)nn12.Cl [GW461487]	9	16	5	94.5	7	0	26	1	0	16

Structure (SMILES)	%Inh (EPHA7) [%]	%Inh (EPHA8) [%]	%Inh (EPHB1) [%]	%Inh (EPHB2) [%]	%Inh (EPHB3) [%]	%Inh (EPHB4) [%]	%Inh (EPHB6) [%]	%Inh (ERBB2) [%]	%Inh (ERBB3) [%]	%Inh (ERBB4) [%]
Cc1ccc(Nc2ccnc(Nc3ccc4c(c3)CS(=O)(=O)C4)n2)cc1O.Cl [GW579362]	44	85	78	25	0	16	91.7	17	34	69
CN(c1ccc2c(c1)nc(NCc1ccc(F)cc1)n2C)c1ccnc(Nc2ccc(CS(C)(=O)=O)cc2)n1.Cl [GW813244]	0	49	9	23	5	0	78	17	0	19
CCOC(=O)N1CCC(n2cnc(-c3ccc(F)cc3)c2-c2ccnc(N)n2)CC1 [SB-219952]	1	0	0	7	11	4	30	5	21	21
Cn1cc(-c2cccc3c(N)c(C(N)=O)nnc23)cn1	6	13	4	12	11	5	16	14	27	0
Cn1ccc2ncnc(Oc3ccc(NC(=O)Nc4cnn(C(C)(C)C)c4)c(Cl)c3)c21	27	41	15	50	29	15	48	31	9	12
COC(=O)c1cccc(NC(=O)NC2CCN(c3ccnc(Nc4cc(OC)c(OC)c(OC)c4)n3)C2)c1 (stereo not drawn) [GSK1379767]	4	7	10	0	8	20	86	51	31	0
FC(F)(F)c1cc(Br)cc(Nc2nccc(-c3cnn4ncccc34)n2)c1 [GW810578]	0	0	0	9	17	0	48	0	1	0
O=C(Nc1ccccc1)c1cccc(Oc2ccc3nccn3n2)c1	0	1	13	8	0	3	64	0	39	0
Cn1ccc2ncnc(Oc3ccc(NC(=O)Nc4cc(C(C)(C)C)on4)c(Cl)c3)c21	90	98.9	65	78	40	35	64	81	5	0
O=C1NCCc2[nH]c(-c3ccncc3)cc21	0	0	0	12	44	17	8	0	21	0
OCCn1cc(-c2cnc3nnn(Cc4ccc5ncccc5c4)c3n2)cn1	0	0	0	0	0	0	17	5	0	0
CCN1CCN(CCCC(=O)Nc2n[nH]c3nc(-c4ccc(O)cc4)c(Br)cc23)CC1 [SB-731579]	0	0	0	6	0	0	0	24	66	0
CN1CCN(CCCNc2nccc(-c3c(-c4ccc(F)cc4)nn4cc(C(N)=O)ccc34)n2)CC1 [GW622475]	8	26	35	26	0	20	44	24	0	63
COc1cccc(OC)c1C(=O)Nc1cccc(-c2nn3ccccc3c2-c2ccnc(Nc3cccc(F)c3)n2)c1 [GSK361065]	14	17	100	0	8	8	42	61	0	84
CC(=O)Nc1ccc(-c2cc3ncnc(SCC(=O)O)c3s2)cc1	0	0	0	10	22	23	84	6	8	3
CN(c1ccccc1CNc1nc(Nc2ccc3c(c2)CC(=O)N3)ncc1C(F)(F)F)S(C)(=O)=O	61	0	11	4	0	0	38	0	0	0
